Source: the supplement of paper PMC10849652
Targets with a hit are over-represented here; the source holds about 8,800 in all. About 0.5% of all pairs of compound and target were hits.

Columns and labels:
Test in all cases: log2 fold change, soluble protein after heating vs DMSO (PISA); higher = thermal stabilisation; K562 lysate, 10 uM; active = over 0.2 and 3.5 SD of the protein, either way, in both replicates (recomputed)
alvocidib = compound: CN1CC[C@H](c2c(O)cc(O)c3c(=O)cc(-c4ccccc4Cl)oc23)[C@H](O)C1 [alvocidib]
Summary of the method: (§1)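 To prepare the extract, K562 pellets were dounce-homogenised in PBS pH 7.4 with 1 mM MgCl2, giving crude material at 1 mg/mL protein. This was treated with 10 μM compound for 30 min, then heated in aliquots for 3 min over 48°C-58°C before pooling and addition of NP-40 to 0.5% at 4°C. Centrifugation at 21,000xg for 90 min left soluble protein in the supernatant, which TMTpro 16plex LC-MS/MS quantified with equalised channel sums. Results are log-two fold changes in thermal stability compared with solvent controls, from duplicates.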

Tubastatin A = compound: CN1CCc2c(c3ccccc3n2Cc2ccc(C(=O)NO)cc2)C1 [Tubastatin A]
Summary of the method: as §1

[1] = compound: CNC(=O)C1=CC=CC=C1NC2=NC(=NC=C2Cl)NC3=C(C=C(C=C3)N4CCOCC4)OC
Summary of the method: as §1

defactinib = compound: CNC(=O)c1ccc(Nc2ncc(C(F)(F)F)c(NCc3nccnc3N(C)S(C)(=O)=O)n2)cc1 [defactinib]
Summary of the method: as §1

[2] = compound: CNc1nc(-c2ccc3c(N)n[nH]c3c2)cc(N2C[C@@H](C(=O)NC3CCCCC3)CC[C@H]2C)n1
Summary of the method: as §1

encorafenib = compound: COC(=O)N[C@@H](C)CNc1nccc(-c2cn(C(C)C)nc2-c2cc(Cl)cc(NS(C)(=O)=O)c2F)n1 [encorafenib]
Summary of the method: as §1

[3] = compound: COC(=O)[C@H](CCSC)NC(=O)C1=C(C=C(C=C1)NC[C@H](CS)N)C2=CC=CC=C2
Summary of the method: as §1

alisertib = compound: COc1cc(Nc2ncc3c(n2)-c2ccc(Cl)cc2C(c2c(F)cccc2OC)=NC3)ccc1C(=O)O [alisertib]
Summary of the method: as §1

[4] = compound: COc1cc2nc(-c3cc(F)ccc3O)nc(N[C@@H]3CNC[C@H]3C(C)(C)O)c2cc1OC
Summary of the method: as §1

gefitinib = compound: COc1cc2ncnc(Nc3ccc(F)c(Cl)c3)c2cc1OCCCN1CCOCC1 [gefitinib]
Summary of the method: as §1

Measured: log2 fold change

UQCRC2 (UniProt P22695)
inactive: alvocidib -0.005 | Tubastatin A 0.035 | [1] -0.013 | defactinib 0.014 | [2] 0.01 | encorafenib -0.001 | [3] -0.013 | alisertib 0.022 | [4] 0.024 | gefitinib -0.013

UTP3 (UniProt Q9NQZ2)
inactive: alvocidib 0.04 | Tubastatin A -0.022 | [1] -0.047 | defactinib 0.151 | [2] 0.089 | encorafenib 0.05 | [3] 0.005 | alisertib -0.042 | [4] -0.002 | gefitinib -0.017

VPS37B (UniProt Q9H9H4)
inactive: alvocidib 0.025 | Tubastatin A -0.034 | [1] -0.047 | defactinib 0.052 | [2] 0.024 | encorafenib -0.014 | [3] -0.053 | alisertib -0.019 | [4] -0.003 | gefitinib -0.071

ZNHIT6 (UniProt Q9NWK9)
inactive: alvocidib 0.004 | Tubastatin A -0.046 | [1] 0.034 | defactinib -0.04 | [2] 0.086 | encorafenib 0.037 | [3] 0.118 | alisertib -0.021 | [4] -0.022 | gefitinib 0.008

ZMYM2 (UniProt Q9UBW7)
inactive: alvocidib 0.076 | Tubastatin A -0.155 | [1] 0.003 | defactinib 0.121 | [2] -0.021 | encorafenib -0.214 | [3] -0.018 | alisertib -0.077 | [4] 0.087 | gefitinib 0.06

ZMYM4 (UniProt Q5VZL5)
inactive: alvocidib -0.071 | Tubastatin A -0.089 | [1] -0.015 | defactinib 0.096 | [2] 0.188 | encorafenib 0.063 | [3] 0.016 | alisertib -0.004 | [4] 0.004 | gefitinib 0.047

YRDC (UniProt Q86U90)
inactive: alvocidib 0.015 | Tubastatin A -0.006 | [1] 0.044 | defactinib -0.023 | [2] 0.043 | encorafenib 0.003 | [3] -0.1 | alisertib -0.014 | [4] -0.004 | gefitinib -0.001

USP3 (UniProt Q9Y6I4)
UniProt Q9Y6I4, sequence (Q9Y6I4 whole entry, looked up): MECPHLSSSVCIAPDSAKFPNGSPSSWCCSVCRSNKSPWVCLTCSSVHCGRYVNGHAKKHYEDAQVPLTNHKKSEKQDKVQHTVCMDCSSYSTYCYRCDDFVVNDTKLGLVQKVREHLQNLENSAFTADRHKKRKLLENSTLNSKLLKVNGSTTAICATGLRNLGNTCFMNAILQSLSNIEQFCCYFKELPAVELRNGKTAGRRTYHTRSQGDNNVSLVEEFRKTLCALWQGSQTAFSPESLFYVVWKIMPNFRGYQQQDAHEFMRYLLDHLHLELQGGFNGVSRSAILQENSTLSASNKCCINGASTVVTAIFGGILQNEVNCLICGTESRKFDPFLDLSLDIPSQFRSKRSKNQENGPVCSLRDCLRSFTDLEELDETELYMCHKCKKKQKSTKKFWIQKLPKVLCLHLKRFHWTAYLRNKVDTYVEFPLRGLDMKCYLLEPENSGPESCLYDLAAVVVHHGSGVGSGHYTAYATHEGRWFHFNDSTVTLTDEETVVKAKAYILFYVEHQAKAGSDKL
inactive: alvocidib 0.002 | Tubastatin A -0.154 | [1] -0.046 | defactinib 0.013 | [2] -0.024 | encorafenib 0.03 | [3] 0.022 | alisertib -0.008 | [4] 0.028 | gefitinib -0.005

WDR3 (UniProt Q9UNX4)
inactive: alvocidib 0.008 | Tubastatin A -0.099 | [1] -0.013 | defactinib 0.031 | [2] -0.048 | encorafenib -0.008 | [3] 0.046 | alisertib 0.03 | [4] -0.007 | gefitinib -0.01

XAB2 (UniProt Q9HCS7)
UniProt Q9HCS7, sequence (Q9HCS7 whole entry, looked up): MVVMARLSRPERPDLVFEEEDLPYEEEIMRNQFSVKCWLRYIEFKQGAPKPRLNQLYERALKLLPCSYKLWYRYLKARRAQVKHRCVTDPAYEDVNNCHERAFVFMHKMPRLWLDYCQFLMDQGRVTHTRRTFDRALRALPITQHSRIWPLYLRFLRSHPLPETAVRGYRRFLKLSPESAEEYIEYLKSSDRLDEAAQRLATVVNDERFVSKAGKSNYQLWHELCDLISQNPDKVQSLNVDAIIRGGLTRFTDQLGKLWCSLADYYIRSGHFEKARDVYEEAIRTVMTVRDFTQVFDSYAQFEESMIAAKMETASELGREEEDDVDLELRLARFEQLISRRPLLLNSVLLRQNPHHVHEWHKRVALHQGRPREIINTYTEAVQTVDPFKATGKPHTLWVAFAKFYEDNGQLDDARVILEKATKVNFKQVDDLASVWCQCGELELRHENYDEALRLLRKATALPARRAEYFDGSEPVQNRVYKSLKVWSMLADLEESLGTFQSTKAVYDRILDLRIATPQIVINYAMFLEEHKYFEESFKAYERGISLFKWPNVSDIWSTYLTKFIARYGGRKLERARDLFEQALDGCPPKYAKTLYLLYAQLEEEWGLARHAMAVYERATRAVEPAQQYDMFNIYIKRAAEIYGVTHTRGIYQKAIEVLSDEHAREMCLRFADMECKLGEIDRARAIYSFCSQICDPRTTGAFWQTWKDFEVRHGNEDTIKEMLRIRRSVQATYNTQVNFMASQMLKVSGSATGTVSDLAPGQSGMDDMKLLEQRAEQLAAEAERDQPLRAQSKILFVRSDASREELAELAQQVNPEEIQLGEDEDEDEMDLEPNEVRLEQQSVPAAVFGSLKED
inactive: alvocidib -0.003 | Tubastatin A -0.039 | [1] 0.012 | defactinib 0.008 | [2] 0.014 | encorafenib -0.045 | [3] 0.2 | alisertib -0.017 | [4] 0.025 | gefitinib 0.046

UNC45A (UniProt Q9H3U1)
inactive: alvocidib -0.017 | Tubastatin A -0.146 | [1] 0 | defactinib 0.018 | [2] -0.011 | encorafenib -0.003 | [3] 0.044 | alisertib 0.006 | [4] 0.001 | gefitinib -0.02

VRK2 (UniProt Q86Y07)
UniProt Q86Y07, sequence (Q86Y07 whole entry, looked up): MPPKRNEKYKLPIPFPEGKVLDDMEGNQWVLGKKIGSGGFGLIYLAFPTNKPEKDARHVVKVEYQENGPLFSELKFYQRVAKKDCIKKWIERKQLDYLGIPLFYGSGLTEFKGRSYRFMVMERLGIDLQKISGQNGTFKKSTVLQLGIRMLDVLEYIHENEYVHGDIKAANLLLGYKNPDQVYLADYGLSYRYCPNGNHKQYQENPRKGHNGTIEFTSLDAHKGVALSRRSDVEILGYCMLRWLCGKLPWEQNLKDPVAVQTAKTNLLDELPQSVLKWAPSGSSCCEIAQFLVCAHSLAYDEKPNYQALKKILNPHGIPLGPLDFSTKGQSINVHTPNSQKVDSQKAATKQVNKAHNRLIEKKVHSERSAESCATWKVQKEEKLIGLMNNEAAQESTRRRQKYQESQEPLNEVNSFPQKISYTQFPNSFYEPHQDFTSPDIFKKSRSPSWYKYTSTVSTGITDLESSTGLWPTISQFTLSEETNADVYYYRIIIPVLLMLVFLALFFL
inactive: Tubastatin A -0.017 | [1] 0.067 | defactinib 0.156 | [2] -0.044 | encorafenib -0.068 | [3] 0.032 | alisertib -0.033 | [4] 0.008 | gefitinib -0.08
active: alvocidib 0.503

USP48 (UniProt Q86UV5)
UniProt Q86UV5, sequence (Q86UV5 whole entry, looked up): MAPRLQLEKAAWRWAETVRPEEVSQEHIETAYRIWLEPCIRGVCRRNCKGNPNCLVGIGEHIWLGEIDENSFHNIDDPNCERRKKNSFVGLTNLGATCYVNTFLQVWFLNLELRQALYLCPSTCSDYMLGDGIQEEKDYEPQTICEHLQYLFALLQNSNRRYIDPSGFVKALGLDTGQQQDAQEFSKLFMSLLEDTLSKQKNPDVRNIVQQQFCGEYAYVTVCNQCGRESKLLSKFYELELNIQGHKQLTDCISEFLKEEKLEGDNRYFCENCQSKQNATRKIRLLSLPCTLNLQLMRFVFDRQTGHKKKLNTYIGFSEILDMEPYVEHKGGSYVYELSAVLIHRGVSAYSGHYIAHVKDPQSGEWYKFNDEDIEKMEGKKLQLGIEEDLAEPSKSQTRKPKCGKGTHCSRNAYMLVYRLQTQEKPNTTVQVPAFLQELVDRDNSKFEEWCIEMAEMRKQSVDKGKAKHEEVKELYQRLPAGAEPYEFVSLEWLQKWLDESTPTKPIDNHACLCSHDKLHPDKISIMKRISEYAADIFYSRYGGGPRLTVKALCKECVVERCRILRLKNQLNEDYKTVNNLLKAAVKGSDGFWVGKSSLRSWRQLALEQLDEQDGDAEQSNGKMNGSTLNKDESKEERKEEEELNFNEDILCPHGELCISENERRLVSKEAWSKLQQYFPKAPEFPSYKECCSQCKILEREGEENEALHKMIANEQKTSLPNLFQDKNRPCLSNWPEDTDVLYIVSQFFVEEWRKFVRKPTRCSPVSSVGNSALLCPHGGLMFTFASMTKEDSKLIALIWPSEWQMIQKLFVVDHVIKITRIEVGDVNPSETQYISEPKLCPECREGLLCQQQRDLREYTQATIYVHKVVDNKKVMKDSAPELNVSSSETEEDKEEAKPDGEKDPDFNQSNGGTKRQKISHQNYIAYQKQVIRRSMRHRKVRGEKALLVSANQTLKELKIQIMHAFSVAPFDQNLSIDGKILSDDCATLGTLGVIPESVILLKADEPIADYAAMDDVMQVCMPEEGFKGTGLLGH
inactive: alvocidib -0.193 | Tubastatin A -0.069 | [1] 0.123 | defactinib 0.024 | [2] 0.054 | encorafenib -0.016 | [3] 0.018 | alisertib -0.015 | [4] 0.09 | gefitinib -0.069

ZNF598 isoform 3 (UniProt Q86UK7)
inactive: alvocidib -0.01 | Tubastatin A -0.095 | [1] 0.025 | defactinib 0.004 | [2] 0.015 | encorafenib 0.004 | [3] -0.039 | alisertib 0.009 | [4] 0.012 | gefitinib 0.007

VAV1 (UniProt P15498)
inactive: alvocidib 0.005 | Tubastatin A -0.117 | [1] -0.028 | defactinib 0.018 | [2] 0.007 | encorafenib -0.026 | [3] 0.025 | alisertib -0.006 | [4] -0.044 | gefitinib 0.024

VAV3 isoform 4 (UniProt Q9UKW4)
inactive: alvocidib -0.305 | Tubastatin A -0.202 | [1] 0.032 | defactinib -0.295 | [2] 0.053 | encorafenib 0 | [3] 0.049 | alisertib -0.004 | [4] 0.054 | gefitinib 0.036

ZDHHC18 (UniProt Q9NUE0)
inactive: alvocidib -0.09 | Tubastatin A -0.016 | [1] 0.222 | defactinib 0.029 | [2] -0.044 | encorafenib -0.038 | [3] 0.042 | alisertib -0.131 | [4] -0.036 | gefitinib -0.069

WDR77 (UniProt Q9BQA1)
inactive: Tubastatin A 0.004 | [1] 0.002 | defactinib -0.012 | [2] 0.012 | encorafenib 0.055 | [3] -0.07 | alisertib -0.031 | [4] -0.024 | gefitinib -0.003
active: alvocidib 0.242

WDR24 (UniProt Q96S15)
inactive: alvocidib -0.001 | Tubastatin A -0.096 | [1] -0.032 | defactinib 0.053 | [2] -0.054 | encorafenib 0.022 | [3] 0.125 | alisertib -0.02 | [4] 0.021 | gefitinib -0.008

ZMYND8 isoform 19 (UniProt Q9ULU4)
inactive: alvocidib 0 | Tubastatin A -0.091 | [1] 0.017 | defactinib 0.104 | [2] -0.052 | encorafenib -0.002 | [3] 0.065 | alisertib 0.022 | [4] -0.046 | gefitinib -0.023

ZNF217 (UniProt O75362)
inactive: alvocidib -0.144 | Tubastatin A -0.076 | [1] 0.009 | defactinib -0.045 | [2] -0.004 | encorafenib -0.06 | [3] -0.037 | alisertib 0.032 | [4] 0.219 | gefitinib -0.013

XPO6 (UniProt Q96QU8)
UniProt Q96QU8, sequence (Q96QU8 whole entry, looked up): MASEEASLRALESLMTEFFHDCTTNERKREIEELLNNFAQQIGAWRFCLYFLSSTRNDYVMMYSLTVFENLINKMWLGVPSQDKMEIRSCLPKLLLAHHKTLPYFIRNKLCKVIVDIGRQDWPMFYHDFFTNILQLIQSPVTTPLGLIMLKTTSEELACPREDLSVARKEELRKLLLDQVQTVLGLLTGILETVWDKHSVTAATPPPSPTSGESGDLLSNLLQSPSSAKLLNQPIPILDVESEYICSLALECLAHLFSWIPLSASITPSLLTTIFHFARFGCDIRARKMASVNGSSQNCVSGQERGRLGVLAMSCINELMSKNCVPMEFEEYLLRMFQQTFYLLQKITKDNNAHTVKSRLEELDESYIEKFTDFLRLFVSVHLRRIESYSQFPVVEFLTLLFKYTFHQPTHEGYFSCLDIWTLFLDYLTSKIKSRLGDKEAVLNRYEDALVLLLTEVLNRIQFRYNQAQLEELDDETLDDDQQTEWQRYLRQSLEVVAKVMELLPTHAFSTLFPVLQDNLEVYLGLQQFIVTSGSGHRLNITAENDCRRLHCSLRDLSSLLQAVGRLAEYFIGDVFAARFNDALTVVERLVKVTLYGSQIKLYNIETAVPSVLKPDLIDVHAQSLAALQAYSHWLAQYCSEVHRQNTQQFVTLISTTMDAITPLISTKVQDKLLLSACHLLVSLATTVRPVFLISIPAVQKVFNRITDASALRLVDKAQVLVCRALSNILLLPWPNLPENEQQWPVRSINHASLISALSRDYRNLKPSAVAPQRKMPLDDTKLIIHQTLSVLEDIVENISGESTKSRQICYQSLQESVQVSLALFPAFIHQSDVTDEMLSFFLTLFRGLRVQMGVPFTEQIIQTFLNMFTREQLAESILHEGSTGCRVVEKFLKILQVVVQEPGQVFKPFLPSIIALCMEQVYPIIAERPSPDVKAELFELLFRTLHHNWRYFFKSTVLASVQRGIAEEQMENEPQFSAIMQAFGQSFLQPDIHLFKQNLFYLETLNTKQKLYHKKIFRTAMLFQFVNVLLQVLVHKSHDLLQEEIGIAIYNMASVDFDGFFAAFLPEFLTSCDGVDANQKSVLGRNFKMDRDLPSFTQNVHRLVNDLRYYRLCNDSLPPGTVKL
inactive: alvocidib -0.058 | Tubastatin A -0.09 | [1] -0.048 | defactinib -0.025 | [2] -0.05 | encorafenib -0.006 | [3] 0.021 | alisertib 0.036 | [4] 0.031 | gefitinib 0.067

USP10 isoform 2 (UniProt Q14694)
inactive: alvocidib 0.006 | Tubastatin A -0.118 | [1] 0.015 | defactinib 0.017 | [2] 0.021 | encorafenib 0.019 | [3] 0.04 | alisertib 0.012 | [4] -0.009 | gefitinib -0.018

ZBTB33 (UniProt Q86T24)
inactive: alvocidib -0.028 | Tubastatin A -0.005 | [1] -0.178 | defactinib -0.062 | [2] 0.119 | encorafenib 0.018 | [3] -0.004 | alisertib -0.059 | [4] -0.307 | gefitinib 0.086

ZNF451 (UniProt Q9Y4E5)
UniProt Q9Y4E5, sequence (Q9Y4E5 whole entry, looked up): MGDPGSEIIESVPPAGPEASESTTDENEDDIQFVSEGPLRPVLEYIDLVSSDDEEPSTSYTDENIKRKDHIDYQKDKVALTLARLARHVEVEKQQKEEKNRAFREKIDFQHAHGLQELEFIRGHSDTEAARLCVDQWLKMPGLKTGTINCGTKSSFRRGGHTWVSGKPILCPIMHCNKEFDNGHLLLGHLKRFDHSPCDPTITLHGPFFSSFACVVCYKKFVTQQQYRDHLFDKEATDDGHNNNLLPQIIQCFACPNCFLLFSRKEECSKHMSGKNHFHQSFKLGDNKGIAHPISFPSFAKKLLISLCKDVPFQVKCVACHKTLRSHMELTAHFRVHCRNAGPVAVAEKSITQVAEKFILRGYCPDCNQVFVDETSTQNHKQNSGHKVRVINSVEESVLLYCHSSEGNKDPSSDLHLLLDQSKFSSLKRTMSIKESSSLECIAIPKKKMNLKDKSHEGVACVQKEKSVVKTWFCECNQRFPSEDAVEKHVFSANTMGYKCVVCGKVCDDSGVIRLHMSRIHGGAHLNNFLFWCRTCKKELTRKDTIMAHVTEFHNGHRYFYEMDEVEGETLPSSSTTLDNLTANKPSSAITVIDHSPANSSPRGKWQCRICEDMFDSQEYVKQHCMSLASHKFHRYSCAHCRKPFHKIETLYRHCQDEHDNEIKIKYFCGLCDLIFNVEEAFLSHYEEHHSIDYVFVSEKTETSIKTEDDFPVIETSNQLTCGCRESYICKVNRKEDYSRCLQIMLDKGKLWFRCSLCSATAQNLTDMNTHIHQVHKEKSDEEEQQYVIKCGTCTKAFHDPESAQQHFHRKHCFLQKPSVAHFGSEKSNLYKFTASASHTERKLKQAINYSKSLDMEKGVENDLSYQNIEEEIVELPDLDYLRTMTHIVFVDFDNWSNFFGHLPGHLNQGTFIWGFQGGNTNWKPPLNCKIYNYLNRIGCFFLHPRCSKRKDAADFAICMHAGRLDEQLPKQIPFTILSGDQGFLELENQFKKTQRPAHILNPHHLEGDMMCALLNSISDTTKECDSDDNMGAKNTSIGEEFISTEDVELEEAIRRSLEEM
inactive: alvocidib -0.011 | Tubastatin A -0.121 | [1] 0.027 | defactinib 0 | [2] -0.014 | encorafenib -0.03 | [3] 0.07 | alisertib 0.008 | [4] -0.012 | gefitinib -0.009

WAC (UniProt Q9BTA9)
inactive: alvocidib -0.008 | Tubastatin A -0.035 | [1] 0.068 | defactinib 0.013 | [2] 0.007 | encorafenib -0.006 | [3] 0.118 | alisertib -0.019 | [4] -0.01 | gefitinib 0.009

USP34 (UniProt Q70CQ2)
inactive: alvocidib 0.035 | Tubastatin A -0.045 | [1] 0.009 | defactinib 0.006 | [2] -0.014 | encorafenib 0.033 | [3] 0.09 | alisertib 0 | [4] 0.017 | gefitinib 0.013

WIPI2 isoform 6 (UniProt Q9Y4P8)
inactive: alvocidib -0.015

ZNF609 (UniProt O15014)
inactive: alvocidib -0.028 | Tubastatin A -0.044 | [1] 0.02 | defactinib -0.026 | [2] 0.074 | encorafenib 0.002 | [3] 0.013 | alisertib -0.01 | [4] 0.018 | gefitinib -0.002

VPS28 (UniProt Q9UK41)
inactive: alvocidib -0.018 | Tubastatin A -0.034 | [1] 0 | defactinib -0.018 | [2] -0.078 | encorafenib 0.046 | [3] 0.012 | alisertib -0.022 | [4] 0 | gefitinib 0.034
